Laboratory results as given in PubChem BioAssay (EPA / NIEHS).
Records with an inconclusive call do not appear. Calls of active or inactive are those of the source. The calls were made as follows: active = hit-call score of the fitted dose curve at least 0.9, where 1 is the maximum; inconclusive = response in the unintended direction; inactive = score below 0.9.

Experiments:
[1] = target: rat Opioid Receptor, Non-selective Sodium (Na+) Binding, Oprm1 (gene 25601) (UniProt P33535); assay: NVS_GPCR_rOpiate_NonSelectiveNa: NovaScreen (NVS) G Protein-Coupled Receptor Assay for rat Opioid Receptor, Non-selective Sodium (Na+) Binding (AID 2283311)
Chain of rat Opioid Receptor, Non-selective Sodium (Na+) Binding, Oprm1 (gene 25601) (P33535 whole entry, looked up): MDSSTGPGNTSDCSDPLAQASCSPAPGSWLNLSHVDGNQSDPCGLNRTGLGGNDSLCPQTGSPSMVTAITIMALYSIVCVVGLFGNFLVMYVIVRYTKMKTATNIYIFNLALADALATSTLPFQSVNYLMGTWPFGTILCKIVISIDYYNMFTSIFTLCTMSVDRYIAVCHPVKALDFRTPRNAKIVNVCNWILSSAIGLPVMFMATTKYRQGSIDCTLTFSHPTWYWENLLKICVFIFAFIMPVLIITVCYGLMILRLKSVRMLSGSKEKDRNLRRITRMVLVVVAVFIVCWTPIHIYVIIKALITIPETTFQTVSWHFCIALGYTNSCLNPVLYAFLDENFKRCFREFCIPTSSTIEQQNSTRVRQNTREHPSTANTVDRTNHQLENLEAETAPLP
How it was run: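 Filtration radioligand binding on rat forebrain membrane preparations, read 1.5 h after dosing. Single-concentration 25 µM primary screen in duplicate, followed by singleton concentration series to 50 µM max for actives; DMSO baseline.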

[2] = target: rat Somatostatin Receptor (SST), Sstr1 (gene 25033) (UniProt P28646); assay: NVS_GPCR_rSST: NovaScreen (NVS) G Protein-Coupled Receptor Assay for rat Somatostatin Receptor (SST) (AID 2283314)
Chain of rat Somatostatin Receptor (SST), Sstr1 (gene 25033) (P28646 whole entry, looked up): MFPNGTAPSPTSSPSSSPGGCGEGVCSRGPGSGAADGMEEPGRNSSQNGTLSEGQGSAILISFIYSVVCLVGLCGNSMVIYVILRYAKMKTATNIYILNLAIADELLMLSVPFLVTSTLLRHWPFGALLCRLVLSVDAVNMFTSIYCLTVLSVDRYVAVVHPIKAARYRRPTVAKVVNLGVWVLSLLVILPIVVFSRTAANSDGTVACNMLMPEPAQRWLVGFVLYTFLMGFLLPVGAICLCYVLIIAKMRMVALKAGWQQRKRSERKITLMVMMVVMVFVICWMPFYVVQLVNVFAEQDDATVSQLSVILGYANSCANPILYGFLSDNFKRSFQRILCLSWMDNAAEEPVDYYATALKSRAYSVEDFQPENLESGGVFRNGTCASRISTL
How it was run: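 Single-concentration duplicate screen (25 uM), then concentration-response up to 50 uM for chemicals passing a threshold such as 30% inhibition. Membranes came from rat forebrain. Binding was measured 1 h post-dose by filter radiodetection and scintillation, relative to DMSO.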

[3] = target: rat Opioid Receptor, Non-selective Binding, Oprm1 (gene 25601) (UniProt P33535); assay: NVS_GPCR_rOpiate_NonSelective: NovaScreen (NVS) G Protein-Coupled Receptor Assay for rat Opioid Receptor, Non-selective Binding (AID 2283318)
Chain of rat Opioid Receptor, Non-selective Binding, Oprm1 (gene 25601) (P33535 whole entry, looked up): as the sequence (P33535 whole entry, looked up) above
How it was run: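 Filter-based radioligand displacement using rat forebrain membrane preparations, measured 1.5 h post-dosing. Single-concentration duplicate screen at 25 uM, follow-up in concentration series; activity taken as signal loss relative to DMSO.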

[4] = target: rat Neurokinin-1 Receptor (NK1), Tacr1 (gene 24807) (UniProt P14600); assay: NVS_GPCR_rNK1: NovaScreen (NVS) G Protein-Coupled Receptor Assay for rat Neurokinin-1 Receptor (NK1) (AID 2283309)
Chain of rat Neurokinin-1 Receptor (NK1), Tacr1 (gene 24807) (P14600 whole entry, looked up): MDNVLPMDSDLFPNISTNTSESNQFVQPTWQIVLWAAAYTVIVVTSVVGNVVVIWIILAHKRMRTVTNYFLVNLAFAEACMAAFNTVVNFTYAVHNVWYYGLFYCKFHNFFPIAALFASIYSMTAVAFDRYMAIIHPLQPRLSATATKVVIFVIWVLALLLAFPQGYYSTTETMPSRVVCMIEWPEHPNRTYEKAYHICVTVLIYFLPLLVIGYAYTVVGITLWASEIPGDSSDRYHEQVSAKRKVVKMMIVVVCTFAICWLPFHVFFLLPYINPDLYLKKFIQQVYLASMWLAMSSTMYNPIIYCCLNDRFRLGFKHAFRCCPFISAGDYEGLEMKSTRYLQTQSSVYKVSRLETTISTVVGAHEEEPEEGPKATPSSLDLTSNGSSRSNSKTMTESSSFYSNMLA
How it was run: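 Competitive radioligand binding to NK1 in rat submaxillary membranes, 1 h incubation, filtration and scintillation read-out. Compounds first screened at 25 uM in duplicate, then concentration-response for actives; signal loss relative to DMSO.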

[5] = target: rat Neonicotinoid receptor (NNR), Chrna7 (gene 25302) (UniProt Q05941); assay: NVS_LGIC_rNNR_BungSens: NovaScreen (NVS) Ligand-Gated Ion Channel Assay for rat Neonicotinoid receptor (NNR) (AID 2283315)
Chain of rat Neonicotinoid receptor (NNR), Chrna7 (gene 25302) (Q05941 whole entry, looked up): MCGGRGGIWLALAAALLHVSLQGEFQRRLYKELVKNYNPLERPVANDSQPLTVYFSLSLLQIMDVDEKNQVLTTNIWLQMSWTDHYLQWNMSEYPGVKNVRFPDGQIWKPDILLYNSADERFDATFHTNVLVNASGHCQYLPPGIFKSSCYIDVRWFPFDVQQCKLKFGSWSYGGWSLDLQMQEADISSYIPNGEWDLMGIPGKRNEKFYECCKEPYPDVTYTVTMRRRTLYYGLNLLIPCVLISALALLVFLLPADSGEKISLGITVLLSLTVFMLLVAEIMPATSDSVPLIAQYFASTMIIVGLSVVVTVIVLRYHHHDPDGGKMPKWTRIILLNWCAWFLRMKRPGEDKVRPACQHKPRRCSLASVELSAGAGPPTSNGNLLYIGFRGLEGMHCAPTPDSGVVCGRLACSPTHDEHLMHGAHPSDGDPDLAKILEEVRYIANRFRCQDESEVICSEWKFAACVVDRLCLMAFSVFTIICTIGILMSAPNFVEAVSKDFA
How it was run: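 Rat cortical membrane preparation incubated 2.5 h with tritiated or iodinated radioligand and test chemical. Bound radioactivity was filtered and counted by scintillation, and displacement was analysed against DMSO.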

`COP(=S)(OC)Oc1nc(Cl)c(Cl)cc1Cl` was tested, and the outcome [1] was “inactive” and the outcome [2] was “inactive”.
With `CCCC1COC(Cn2cncn2)(c2ccc(Cl)cc2Cl)O1` (centres undefined) the AC50 [1] was 25 µM (active) and the AC50 [3] was 10.1 µM (active).
In the case of `CC1COC(Cn2cncn2)(c2ccc(Oc3ccc(Cl)cc3)cc2Cl)O1` (centres undefined), the outcome [4] is reported as “inactive”.
For `COc1nc(C)nc(NC(=O)NS(=O)(=O)c2ccccc2CCC(F)(F)F)n1`, the outcome [4] was “inactive” and the outcome [1] was “inactive”.
In the case of `N#CC(CCc1ccc(Cl)cc1)(Cn1cncn1)c1ccccc1` (centres undefined), the outcome [5] is reported as “inactive”.
In the case of `COC(=O)C=C(C)OP(=O)(OC)OC`, the outcome [1] is reported as “inactive”.
